# Screening results from PubChem BioAssay.
# MCL1-BIM inh – inhibitors of human MCL1 binding to BIM-BH3 peptide | Q07820 | GST-MCL1 / FITC-Bim-BH3 fluorescence polarization | inhibition, % at 10.9 µM | 0.68% of 320,000 active;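 active = inhibition above the mean inhibition of all tested compounds plus 3 SD, set per campaign, cut at about 40% in these data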;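 also: 0% = DMSO wells and 100% = unlabeled Bim-BH3 peptide control; higher means more loss of mP so more displacement of Bim peptide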
# Target sequence (Q07820 whole entry, looked up): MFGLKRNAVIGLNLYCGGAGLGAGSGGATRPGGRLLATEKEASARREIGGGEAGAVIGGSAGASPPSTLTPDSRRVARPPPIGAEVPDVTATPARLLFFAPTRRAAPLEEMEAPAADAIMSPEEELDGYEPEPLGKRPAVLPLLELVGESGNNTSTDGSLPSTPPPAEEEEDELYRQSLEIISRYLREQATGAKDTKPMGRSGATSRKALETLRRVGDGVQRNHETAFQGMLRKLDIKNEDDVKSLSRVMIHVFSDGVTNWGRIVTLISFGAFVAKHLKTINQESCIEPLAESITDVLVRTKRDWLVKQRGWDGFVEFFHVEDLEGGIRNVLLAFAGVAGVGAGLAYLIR
# GLD-1 RNA inh – GLD-1-TGE RNA interaction inhibition (C. elegans). Q17339. purified GLD-1 + fluorescein TGE RNA, fluorescence polarization. inhibition, % at 5.96 µM. 0.44% of 320,000 active;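 active = percent inhibition above a per-plate cutoff, the plate mean of test compounds plus 3 SD, cut at about 30% in these data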;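 also: 0% = DMSO wells with GLD-1 and probe and 100% = wells lacking GLD-1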
# Mcl1 Noxa PPI – Mcl-1/Noxa interaction inhibition; Q07820; TR-FRET Mcl-1/Noxa peptide binding, 2 h; inhibition, % at 21.7 µM; 1.5% of 220,000 active;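 active = compounds that cut the protein-peptide binding signal by more than 50% relative to plate controls in a single-dose test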;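 also: His-tagged Mcl-1 with rhodamine Noxa BH3 peptide and terbium anti-His antibody; 0% = Mcl-1 plus Noxa peptide wells and 100% = peptide-only wells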
# BCLXL inh – blocks human Bcl-xL binding to Bim BH3 peptide; GST-Bcl-xL / FITC-Bim BH3 peptide fluorescence polarization; Q07817; 0.7% of 320,000 active; inhibition, % at 10.9 µM;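 active = inhibition above the mean of all tested compounds plus 3 SD, cutoff set per campaign, cut at about 30% in these data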;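 also: 0% = DMSO wells and 100% = unlabeled Bim-BH3 peptide competitor; inhibitors lower millipolarization by displacing the labeled peptide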
# Target sequence (Q07817 whole entry, looked up): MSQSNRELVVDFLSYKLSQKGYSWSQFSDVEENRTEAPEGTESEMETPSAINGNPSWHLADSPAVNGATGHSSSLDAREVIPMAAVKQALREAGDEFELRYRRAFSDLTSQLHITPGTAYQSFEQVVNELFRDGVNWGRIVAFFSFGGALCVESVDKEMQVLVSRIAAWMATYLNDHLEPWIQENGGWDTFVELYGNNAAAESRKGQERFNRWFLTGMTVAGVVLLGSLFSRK
# Bim-Mcl-1 – disrupts Bim peptide binding to human Mcl-1. inhibition, % at 10 µM. Bead-based flow cytometry, Bim peptide-Mcl-1 binding. Q07820. 0.1% of 190,000 active; in the data active = inhibition above about 40%;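 also: 0% = no compound tracer wells and 100% = peptide blocker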
# Mcl1-Bid inh – disrupts binding of human Mcl-1 to Bid peptide; 0.97% of 220,000 active; TR-FRET Mcl-1/Bid-Dy647 peptide binding, 1536-well; Q07820; AID 1021; inhibition, % at 21.7 µM;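 active = compounds that cut the binding signal by more than half at the single screening dose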;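 also: His-tagged Mcl-1 with europium anti-His antibody binding Bid BH3 peptide; 0% = Mcl-1 plus peptide wells and 100% = peptide-only wells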
# * = called active by the depositor; nt = not tested or not shown; + = active, no number. A selection: hits, their analogues and other compounds. The true share with any hit is near 2.3%.
SMILES,MCL1-BIM inh,GLD-1 RNA inh,Mcl1 Noxa PPI,BCLXL inh,Bim-Mcl-1,Mcl1-Bid inh
CCN1CCCc2cc(CN(CCN3CCOCC3)C(=S)Nc3ccc(OC)cc3)ccc21,9,-2,50,15,-3,-92
COc1ccc(C(=O)N/C(=C\c2cccc3ccccc23)C(=O)N2CCN(C)CC2)cc1,3,-6,nt,4,nt,nt
Cc1ccc(-n2cc(CN3CCCN(C=O)CC3)c(-c3ccc(F)cc3)n2)cc1,4,7,12,3,-6,12
O=C1NNC(c2ccccc2)=N/C1=C\c1ccco1,25,-1,65*,17,nt,31
CCC(=O)OC1(C)C(=O)C=C2C=C(CCCCNC(=O)OC(C)(C)C)OC=C2C1=O (stereo unspecified),33,50*,nt,26,nt,nt
CC(=O)c1sc2nc(CSc3nnnn3-c3ccccc3)[nH]c(=O)c2c1C,-65,-47,96*,-35,-1,3
O=C1N=c2ccc(Br)cc2=C1c1sc(=S)n(NS(=O)(=O)c2ccccc2)c1O,38,7,83*,22,-1,52*
Cc1ccsc1CNS(=O)(=O)c1ccc(F)cc1,7,7,nt,-3,nt,nt
CC(=O)OCCNc1cc(Sc2nc3ccccc3[nH]2)c2nonc2c1[N+](=O)[O-],5,6,61*,14,-6,-106
CCN(CC)S(=O)(=O)c1ccc(N2CCOCC2)c(NC(=O)c2c3c(nc4ccccc24)CCC3)c1,24,5,91*,8,-2,20
COC(=O)Nc1ccc(S(=O)(=O)NCc2ccccn2)cc1,8,-11,82*,0,4,-4
O=[N+]([O-])c1cc(/C=N\Nc2nc(-c3ccccc3)cs2)ccc1O,15,0,20,13,0,-38
CC(=O)N1CCc2c(sc(NC(=O)CCS(=O)(=O)c3ccccc3)c2C(N)=O)C1,17,26,nt,8,nt,nt
CCOC(=O)c1cc(C)[nH]c(=S)c1C#N,8,4,72*,18,-4,-47
CCOc1ccccc1Nc1nc(-c2sc(NC(=O)c3ccc([N+](=O)[O-])cc3)nc2C)cs1,5,-5,86*,3,-1,96*
O=C(Nc1cccc(Cl)c1)Nc1nnc(-c2ccncc2)s1,28,-8,91*,0,0,44
Cc1cccc(-c2cccc(NC(=O)C3CCCN(C(=O)c4csc(C)n4)C3)c2)c1 (stereo unspecified),-2,2,nt,2,nt,nt
CC1(C)CC[C@@]23CC[C@]4(C)[C@@](OC2=O)(C3C1)[C@H]1O[C@H]1C1[C@@]2(C)CC[C@H](O)C(C)(C)C2CC[C@]14C (stereo partly specified),1,4,nt,4,nt,nt
C=CCOc1ccc(Br)cc1/C=C1/SC(=Nc2ccc(C(=O)O)cc2)NC1=O,nt,nt,55*,nt,-6,-16
Cc1ccc(-c2nc3ccccc3c(=O)o2)cc1,-8,-5,nt,-1,nt,nt
Cc1cc(C)cc(NS(=O)(=O)c2ccc3[nH]cc(C(=O)NCc4ccco4)c(=O)c3c2)c1,4,4,32,11,-2,5
CCC(=O)Nc1ccc(NC(=S)NC(=O)/C=C/c2ccco2)cc1,20,4,nt,3,nt,nt
O=C(NCc1ccccc1Br)c1cccc2c1C(=O)c1ccc(N3CCC(Cc4ccccc4)CC3)cc1S2(=O)=O,nt,157*,nt,nt,nt,nt
N#Cc1c(-c2cccnc2)c2c([nH]c1=S)CCCC2,-4,6,46,-1,1,-41
O=C(Nc1nc(-c2ccco2)cs1)c1ccccc1,-3,-6,54*,2,-1,5
SMILES,MCL1-BIM inh,GLD-1 RNA inh,Mcl1 Noxa PPI,BCLXL inh,Bim-Mcl-1,Mcl1-Bid inh
CC1CC(C)CN(c2ccc(NS(=O)(=O)c3ccccc3)cc2C(=O)O)C1 (stereo unspecified),4,5,nt,3,nt,nt
NS(=O)(=O)c1ccc(CCNC(=O)CSc2ccsc2[N+](=O)[O-])cc1,13,3,53*,16,5,-35
Cc1n[nH]c(=S)c2nn(-c3ccccc3)c(C)c12,nt,nt,15,nt,0,70*
CCOc1ccc(NC(=O)N(Cc2ccc(C)cc2)Cc2ccccn2)cc1,5,-2,nt,5,nt,nt
O=C(O)c1ccccc1N/N=C/c1c(Sc2nnnn2-c2ccccc2)nc2ccccn2c1=O,-48,-45,78*,-26,nt,-24
COc1ccccc1NC(=O)COc1ccc(/C=N/NC(=O)CSCc2cc(C)cc(C)c2)cc1,2,1,-40,-1,-5,57*
O=C(NCC(O)c1ccccc1)c1cccs1 (stereo unspecified),2,6,nt,-1,nt,nt
CN(C)c1ccc(NC(=O)c2cn(-c3ccccc3)nc2-c2cccs2)cc1,8,2,77*,6,-4,28
CC(C)(C)N=C1NN=C(c2ccc(Cl)cc2)CS1,-11,-2,5,-1,nt,-33
O=C(O)CCSSCCC(=O)O,-6,1,nt,3,nt,nt
COc1c(C)cc(Br)cc1C(=O)Nc1ccc(S(N)(=O)=O)cc1,-1,5,7,-1,44*,-31
O=C1/C(=C\c2ccco2)SC(=S)N1c1ccc(O)cc1,27,5,4,14,-5,-11
CCOC(=O)N1CCN(Cc2cn3ccccc3n2)CC1,2,-8,8,4,-6,56*
C=CCn1c(SCc2ccc(C#N)cc2)nnc1-c1cccc(OC)c1,-21,3,5,-3,-3,95*
CC(Sc1ccc(Cl)cc1)C(=O)Nc1ccccc1-c1ccccc1 (stereo unspecified),3,4,71*,-1,-2,3
Fc1ccc(F)c(C2=NNC(=NCC3CCCO3)SC2)c1 (stereo unspecified),14,4,30,9,-2,18
COc1ccc(/C=N/NC(=O)c2ccc(CN3C(=O)c4cccc5cccc3c45)cc2)cc1O,5,-1,61*,7,3,11
O=[N+]([O-])c1ccc(-c2nn(-c3ccccc3)cc2/C=N/n2c(-c3ccncc3)n[nH]c2=S)cc1,-10,10,52*,-11,nt,-60
CC(=O)Nc1cccc(NC(=O)C(=O)NCC(c2ccco2)N2CCc3ccccc32)c1 (stereo unspecified),0,-1,nt,0,nt,nt
COc1ccc(NC(=O)c2oc3ccccc3c2NC(=O)C2CC2)cc1,1,-2,10,1,1,-7
COc1cc2c(-c3ccc(O)cc3)nc3c(c(C)nn3-c3ccccc3)c2cc1OC,-2,6,80*,3,0,61*
COc1ccc(N2Nc3n[nH]c(N)c3N2)cc1,9,7,56*,6,2,-6
